# Mm-Cpn inhibitor: inhibitors of Methanococcus maripaludis chaperonin TRiC (MmCpn); purified Mm-Cpn ATPase, ADP Transcreener TR-FRET; Potency, µM (series often up to 76.9 µM), for the others: at the top dose activity, negative = inhibition, usual class: inhibitors; actives 0.031% (n = 330,000); note: potency is the fitted concentration of half-maximal effect; nearly all actives have a fitted effect of over 80% in size
#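 Compound-treated chaperonin, 25 nM final, turns over 10 uM ATP at 37°C for 30 min following a 10 min preincubation; ADP generated competes with ADP-d2 for Eu-cryptate antibody, lowering FRET.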
# Sfp PPTase inh: blocks B. subtilis Sfp PPTase activity; actives 3.5% (n = 310,000); Biochemical Sfp PPTase activity, qHTS; Potency, µM, for the others: largest response in the series, negative = inhibition, hits mostly inhibitors; AID 1490;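 note: the enzyme is Sfp with the accession as filed and its product quenches rhodamine fluorescence; potency is the fitted concentration of half-maximal effect; 0% = enzyme reaction without inhibitor and -100% = no enzyme wells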
#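 Step 1, compound plus 15 nM Sfp-PPTase, 15 min, room temperature. Step 2, add rhodamine-CoA (5 uM) and BHQ-2-YbbR (12.5 uM). Step 3, read 525/598 nm fluorescence at 0 and 30 min.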
# CCT chaperon mod: cytosolic chaperonin activity modulation | purified chaperonin ATPase assay, HTRF ADP detection, 30 min | activity change, % (concentration not given with the values), hits read low | actives 0.3% (n = 360,000); in the data active = activity change below about -30%
#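 We incubate TRiC, 40 or 20 nM final, with library compounds at 76 uM and 10 uM ATP for 30 min at 37 °C. ADP formed is detected with Transcreener HTRF reagents after 30 min at room temperature.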
# PLK1 PBD block: PLK1 (human) polo-box domain binding inhibition | Plk1 PBD binding of FITC phosphopeptide, fluorescence polarization | Potency, µM, for inactives: max response, negative = inhibition, hits mostly inhibitors | actives 2.8% (n = 360,000) | AID 720504; note: potency is the fitted concentration of half-maximal effect; series mostly up to about 57 µM; nearly all actives have a fitted effect of over 65% in size
# VDR inhibitor: inhibitors of human vitamin D receptor; actives 0.93% (n = 400,000); Potency, µM, for the others: max response, negative = inhibition, usual class: inhibitors; AID 504847; VDR-SRC2-3 peptide fluorescence polarization, 2 h; note: potency is the fitted concentration of half-maximal effect
# Target sequence (P11473 whole entry, looked up): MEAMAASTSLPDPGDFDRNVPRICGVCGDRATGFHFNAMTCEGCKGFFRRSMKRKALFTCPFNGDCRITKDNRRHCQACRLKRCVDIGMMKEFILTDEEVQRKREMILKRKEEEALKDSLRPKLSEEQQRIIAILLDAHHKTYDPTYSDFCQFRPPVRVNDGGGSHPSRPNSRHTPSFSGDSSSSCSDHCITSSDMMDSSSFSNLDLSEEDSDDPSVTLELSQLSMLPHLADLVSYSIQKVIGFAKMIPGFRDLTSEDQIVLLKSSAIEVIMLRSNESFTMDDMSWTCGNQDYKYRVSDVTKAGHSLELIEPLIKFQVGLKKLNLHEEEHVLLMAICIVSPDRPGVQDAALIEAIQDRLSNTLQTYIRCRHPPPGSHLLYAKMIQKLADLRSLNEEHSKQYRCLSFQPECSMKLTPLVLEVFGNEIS
#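 Signal is fluorescence polarization, reporting how far test compounds block the interaction of VDR with the SRC2-3 coregulator peptide after a 2 h room-temperature incubation.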
# G9a inh: inhibitors of human histone lysine methyltransferase G9a; Q96KQ7; G9a H3K9 monomethylation, AlphaScreen, 2 h; Potency, µM (doses to about 102 µM), for the others: at the top dose activity, negative = inhibition, actives largely listed as inhibitors; actives 8.8% (n = 350,000); AID 504332; note: potency is the fitted concentration of half-maximal effect; nearly all actives have a fitted effect of over 75% in size
# Target sequence (Q96KQ7 913-1193 limits assumed): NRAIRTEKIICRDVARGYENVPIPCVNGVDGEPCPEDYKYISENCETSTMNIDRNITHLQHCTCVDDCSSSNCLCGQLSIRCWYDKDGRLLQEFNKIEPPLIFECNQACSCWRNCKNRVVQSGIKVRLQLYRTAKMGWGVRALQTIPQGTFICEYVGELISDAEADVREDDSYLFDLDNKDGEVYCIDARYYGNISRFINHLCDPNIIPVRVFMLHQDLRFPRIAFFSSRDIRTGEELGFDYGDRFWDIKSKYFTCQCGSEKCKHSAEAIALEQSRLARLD
#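 Enzyme 20 nM + cpd, 15 min RT; add b-H3K9 pep 500 nM / SAM 20 uM; 2 h RT; anti-H3K9me1 Ab 0.5 ug/mL + SA donor / anti-rabbit acceptor beads 20 ug/mL each, 10 min; AlphaScreen read.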
# * marks the source's active call; other numbers are inactive results; ? = inconclusive; . = no result shown; [ ] = remark or other dose. In the library only some 10% were active in any assay of this set; here they are far more common. Unless noted, calls come from the whole dose curve; as a rule, active = well fitted curve in the direction sought with a large enough effect; inconclusive = small, poorly fitted or top-dose-only effect, or another doubt; inactive = no such curve, though single readings can be large; an effect the other way counts as inactive or inconclusive. Unless noted, % is set by controls: 0 for no effect and ±100 for the full control effect.
SMILES,Mm-Cpn inhibitor,Sfp PPTase inh,CCT chaperon mod,PLK1 PBD block,VDR inhibitor,G9a inh
NC(=O)c1ccc(NC(=O)c2cncn2-c2ccccc2)cc1,-2.1%,19.4%,1.3,23.8µM*,79.4µM*,-28.2%
COc1cc2c(cc1OC)C(C(=O)O)C(c1cc(Br)c(O)c(OC)c1)N(C)C2=O (stereo unspecified),0.8%,-7.9%,1.7,1.1%,6.7%,35.5µM*
COCCn1c(=O)cnc2cnc(OC)nc21,.,5.6%,.,.,8.5%,-1.1%[0.501 µM]
O=S(=O)(c1cccs1)N1CCN(CC(O)COC2CCCc3ccccc32)CC1 (stereo unspecified),2.0%,-16.3%,-2.4,-1.1%,0.1%,17.8µM*
Cc1cc(C)cc(NC(=O)C2CCC(CNS(=O)(=O)c3ccc4c(c3)C(C)(C)C(=O)N4C)CC2)c1 (stereo unspecified),.,.,.,.,0.8%,-37.4%[59 µM]
CN(C)c1ccc(NC(=O)CCCc2ccccc2)cc1,-3.3%,22.4µM*,-1.7,-5.4%,-15.4%,1.26µM*
CN(C)c1ccc(NC(=O)CCN2C(=O)c3cccc([N+](=O)[O-])c3C2=O)cc1,-0.8%,8.0%,0.0,-6.2%,-11.1%,10µM*
CC(=O)Nc1ccc2c(c1)C(=O)c1cccc(C(=O)O)c1-2,.,.,-4.6,6.2%,-14.3%,.
Cc1ccc(NC2=C/C(=N/S(=O)(=O)c3cccs3)c3ccccc3C2=O)cc1C,2.9%,17.5%,3.0,-3.8%,-22.1%,-0.3%[59 µM]
O=C(COc1cccc2ccccc12)N/N=C/c1ccccc1OCc1ccc(C(=O)O)cc1,-3.6%,-17.8%,-3.1,26.7µM*,3.8%,-6.3%[59 µM]
CCOC(=O)c1noc2nc(C)n(Cc3ccc([N+](=O)[O-])cc3)c(=O)c12,.,.,.,.,-3.9%,-4.3%[59 µM]
Cc1cc(C(=O)N2CCCC(N3CCN(c4cccc(C(F)(F)F)c4)CC3)C2)c(C)o1 (stereo unspecified),-1.1%,17.0%,0.3,-1.9%,-1.3%,79.4µM*
COC(=O)c1ccc(OCC2c3cc(OC)c(OC)cc3CCN2C(=O)c2ccc(OC)cc2)cc1 (stereo unspecified),.,.,.,.,-2.9%,-47.5%[59 µM]
COc1ccc(CNCc2c(C(=O)O)c(C)n(Cc3ccc(Cl)cc3)c2C)c(OC)c1,.,.,.,.,6.5%,-4.1%[59 µM]
COc1ccc(-c2cc(C(=O)NNC(=S)NC(=O)c3c(-c4ccccc4)noc3C)[nH]n2)cc1,-1.2%,29.3%,-1.3,-11.1%,-15.5%,44.7µM*
Cc1ccc(-c2cccc(CN3CCN(C(C)C)C(CCO)C3)c2)o1 (stereo unspecified),-3.6%,-20.2%,-3.1,-3.7%,16.5%,44.7µM*
Cc1ccc(C2=NN(C(=O)CSc3nc4ncc(Cl)cc4[nH]3)C(c3ccco3)C2)cc1 (stereo unspecified),-29.8%,44.7µM*,1.2,-5.0%,5.1%,22.4µM*
COc1ccc(NC(=O)c2c[nH]c(=O)n(-c3ccc(C)c(C)c3)c2=O)cc1OC,2.0%,0.7%,0.5,1.4%,16.8%,-8.2%
COc1ccc(OC)c(C(=O)CSc2nc3cccnc3n2C)c1,3.7%,79.4µM*,0.1,-25.7%,-0.7%,-27.5%[12.7 µM]
CCOC(=O)N1CCN(C2CCCN(C(=O)c3ccccc3C(F)(F)F)C2)CC1 (stereo unspecified),-2.8%,8.8%,0.6,0.5%,-6.0%,70.8µM*
CC1CCN(S(=O)(=O)c2ccc(NC(=O)CNC3CCCCC3)cc2)CC1,0.1%,16.8%,0.0,-8.8%,-7.1%,22.1%
O=C1CNC(=O)/C1=C\N1CCN(C(c2ccccc2)c2ccccc2)CC1,2.7%,-7.5%,-0.5,-13.4%,9.7%,44.7µM*
CCCC(=O)Nc1cccc(NC(=O)c2ccccc2Br)c1,-0.8%,14.5%,0.0,0.0%,2.3%,6.6%[59 µM]
CC(C)c1ccccc1OCC(O)CN1CCN(S(=O)(=O)c2ccc([N+](=O)[O-])cc2)CC1 (stereo unspecified),-1.9%,-22.0%,-0.4,-4.7%,25.0%,35.5µM*
CCCCC(=O)N1C(C)CCC1C (stereo unspecified),.,.,0.0,23.8µM*,.,.
SMILES,Mm-Cpn inhibitor,Sfp PPTase inh,CCT chaperon mod,PLK1 PBD block,VDR inhibitor,G9a inh
CC(C)c1ccc(S(=O)(=O)N2CCN(C(=O)[C@@H]3CCCN3C(=O)c3cccs3)CC2)cc1,-18.5%,.,2.4,-5.0%,-8.7%,44.7µM*
COc1cc(C(CC(=O)NCc2ccc(F)cc2)N2Cc3ccccc3C2=O)cc(OC)c1OC (stereo unspecified),.,.,.,.,9.3%,-5.5%[59 µM]
COc1ccc(-c2csc(Nc3ccc(C)cn3)n2)cc1OC,-5.2%,?,-3.4,0.5%,-1.0%,50.1µM*
COc1ccc2c(c1)O/C(=C\c1ccco1)C2=O,0.7%,4.47µM*,-1.8,-12.2%,9.2%,.
COc1cc2nc(C3CCC3)nc(N3CCN(c4ccccc4OC)CC3)c2cc1OC,-1.9%,-23.3%,-1.0,-1.0%,-7.5%,?
O=C(O)C1CC(=O)N(c2ccc(F)cc2)C1 (stereo unspecified),-0.4%,16.6%,-0.4,26.7µM*,?,-10.2%[12.7 µM]
O=C1C2CCCN2C(=S)N1c1ccccc1 (stereo unspecified),-1.2%,-7.4%,0.9,13.4µM*,-6.2%,?
CCN1c2cc(C)ccc2-n2cccc2C12CCN(C(=O)Nc1cc(OC)c(OC)c(OC)c1)CC2,.,.,.,.,8.9%,?
CCn1c(C(=O)OC)cc2c1ccn2-c1ccc(F)cc1,-2.7%,-10.5%,-0.4,2.99µM*,?,?
O=C(Nn1cc(C(=O)Nc2ccc(F)cc2F)c2ccccc2c1=O)c1cnccn1,2.5%,-5.1%,-9.1,-1.5%,3.0%,0.794µM*
O=C(CCl)N1N=C(c2ccco2)CC1c1ccco1 (stereo unspecified),-1.0%,-37.0%,0.4,?,?,50.1µM*
CC(=O)c1c(C)n(-c2cccc(Cl)c2)c2ccc(OC(=O)c3ccccc3)cc12,.,.,.,.,-21.4%,3.9%[59 µM]
Cc1cc(C)c(NC(=O)CN2C(=O)CCn3nc(-c4cccn4C)cc32)c(C)c1,.,.,.,.,4.7%,-28.2%[59 µM]
CC(C)[C@@H](OCc1ccccc1)[C@H](C)/C=N\OC[C@@H](O)COCc1ccco1,.,4.8%,.,.,.,.
O=C(c1cc([N+](=O)[O-])ccc1Cl)N1CCN(c2ccc([N+](=O)[O-])cc2)CC1,-1.0%,-10.0%,-1.7,-7.0%,-0.8%,?
CCc1ccc(NC(=O)C(=O)NCC(c2cccnc2)N2CCN(C)CC2)cc1 (stereo unspecified),.,.,.,.,13.5%,15.8µM*
Cc1ccc(C2C(C#N)=C(N)SC(N)=C2C#N)o1,-10.3%,12.6µM*,.,.,.,1.58µM*
Cc1ccc2c(c1)-c1onc(C(=O)N(C)c3ccc(F)cc3)c1CO2,.,.,.,.,-4.0%,8.7%[59 µM]
NS(=O)(=O)c1ccc(CCNC(=O)Cn2c(=O)c3cccn3c3ccc(F)cc32)cc1,.,.,.,.,9.1%,-26.2%[59 µM]
S=c1[nH]nc(-c2cccnc2)n1/N=C/c1cccs1,-2.3%,-9.7%,0.0,-9.5%,11.9%,3.98µM*
CCC1(c2ccccc2)NC(=S)N(c2cccc(C)c2C)N1 (stereo unspecified),-3.0%,?,-0.5,-10.1%,4.2%,31.6µM*
COC(=O)C(NC(=O)c1ccccc1)=C(C)C,-11.2%,17.2%,-0.4,3.36µM*,-9.3%,-7.1%[59 µM]
COc1ccc(C(=O)NCc2ccc3c(c2)CCN3C(C)=O)c(OC)c1,.,.,.,.,5.6%,1.4%[59 µM]

# Source: PubChem (National Center for Advancing Translational Sciences (NCATS))
